Activity calls are given as the source filed them. The call rests on the fitted dose curve; in most records, active means well fitted curve in the direction sought with a large enough effect in the repeat runs; inconclusive means weak or mixed curves; inactive means flat fitted curve, though single readings scatter.
Test: qHTS assay to test for compound auto fluorescence at 535 nm (green) in HepG2 cells (AID 720675)
Conditions: green autofluorescence 485/535 nm, 1 h; series mostly up to 91.3 µM; fluorescence, % of fluorescein control: at the top concentration
Description: National Center for Advancing Translational Sciences [NCATS]
NIH Chemical Genomics Center [NCGC]
U.S. Environmental Protection Agency [EPA]
National Institutes of Environmental Health Sciences [NIEHS]
National Toxicology Program [NTP]
U.S. Food and Drug Administration [FDA]
Compound auto fluorescence often interferes with screening of the compound library against various biological targets and signaling pathways. Some of these compounds may have fluorophoric properties. Such properties may interfere with the assay outputs resulting in false positives and/or negatives. To decrease such complications and ensure the compound activities are relevant in terms of biological response, the Tox21 10K compound library was screened for auto fluorescence.
From the fluorophores used as reporter signals in our screening assays, the auto fluorescence equivalencies of compounds against three fluorophores have been evaluated: Triamterene, Fluorescein and Rose Bengal sodium for blue, green and red fluorescence, respectively. The fluorescence intensities were measured using Excitation/Emission wavelengths at 405/460nm, 485/535nm and 540/590nm for blue, green and red labels, respectively. This assay includes the green fluorescence data.
Tox21 Assay Protocol Summary:
2,000 HepG2 cells in 5 uL of culture medium (MEM containing 10% FBS) per well were dispensed into black wall/clear bottom 1536-well plates using a Multidrop Combi Dispenser (ThermoFisher Scientific, Waltham, MA). The assay plates were incubated overnight at 37 C to allow cell attachment to the well bottom, followed by the transfer of 23 nL compound or DMSO vehicle by a pintool work station (Kalypsys , San Diego, CA). After the assay plates were incubated for 1 hr at 37 C and 5% CO2, fluorescence intensities in the assay plates were measured by an Envision (PerkinElmer, Shelton, CT) plate reader using three labels for measuring blue, green and red fluorescence at […] 460, 535 and 590 nm respectively.
On the % scale 0 is the no-effect control and ±100 the full control effect.

Row | SMILES | fluorescence, % of fluorescein control | outcome
1 | Cc1nc2n(c(=O)c1CCN1CCC(c3noc4cc(F)ccc34)CC1)CCC[C@H]2O | -0.0212% [at 46 µM] (inactive) | –
2 | CC(=O)CCCCn1c(=O)c2c(ncn2C)n(C)c1=O | -0.15% [at 18.6 µM] (inactive) | –
3 | O=C(O)c1cc(Cl)cc([N+](=O)[O-])c1Cl | 0.0192% (inactive) | –
4 | CC(CO)c1ccccc1 (stereo not given) | -0.0912% (inactive) | –
5 | Nc1nnc(-c2cccc(Cl)c2Cl)c(N)n1 | 0.0149% [at 46 µM] (inactive) | –
6 | Cc1ccc(S(=O)(=O)O)c(C)c1 | -0.029% (inactive) | –
7 | CCCCCCOC(=O)CC | -0.0591% (inactive) | –
8 | Nc1ccc([N+](=O)[O-])c(N)c1 | 0.0135% (inactive) | –
9 | CNS(=O)(=O)CCc1ccc2[nH]cc(C3CCN(C)CC3)c2c1 | 0.0144% [at 46 µM] (inactive) | –
10 | CC(COC(C)(C)C)OCCCO (stereo not given) | 0.0728% (inactive) | –
11 | O=P(O)(O)OP(=O)(O)O | – | inactive
12 | CCN1CCc2nc(N)oc2CC1 | -0.0109% [at 46 µM] (inactive) | –
13 | CC(C)CCCC(C)(C)O | -0.0388% (inactive) | –
14 | CC(C)NCC(O)COc1ccc(COCCOC(C)C)cc1 (stereo not given) | – | inactive
15 | CC(=O)N[C@@H](CCC(=O)O)C(=O)O | -0.006% [at 46 µM] (inactive) | –
16 | CC1COc2ccccc2N1 (stereo not given) | -0.023% (inactive) | –
17 | CC(=C(CCOC(=O)C(C)C)SSC(CCOC(=O)C(C)C)=C(C)N(C=O)Cc1cnc(C)nc1N)N(C=O)Cc1cnc(C)nc1N | -0.0243% [at 46 µM] (inactive) | –
18 | CC(N)C(=O)OC(C)(C)Cc1ccc(Cl)cc1 (stereo not given) | -0.129% [at 46 µM] (inactive) | –
19 | CC(C)NCC(O)COc1cccc2[nH]ccc12 (stereo not given) | -0.309% [at 46 µM] (inactive) | –
20 | CCC(C)NC(N)=O (stereo not given) | 0.0734% (inactive) | –

Row | SMILES | fluorescence, % of fluorescein control | outcome
21 | COC(=O)CCCCCCCC(=O)OC | 0.0232% (inactive) | –
22 | CN(C)CCOCCO | -0.0171% (inactive) | –
23 | CC(C)=O | – | inactive
24 | C=C(C)C(=O)OCCNC(C)(C)C | 0.093% (inactive) | –
25 | CC1(C)S[C@@H]2[C@H](N=CN3CCCCCC3)C(=O)N2[C@H]1C(=O)O | 0.0437% [at 46 µM] (inactive) | –
26 | NC(CO)C(=O)NNCc1ccc(O)c(O)c1O (stereo not given) | -0.0657% [at 46 µM] (inactive) | –
27 | CC(C(=O)O)c1ccc2c(c1)CC(=O)c1ccccc1S2 (stereo not given) | -0.0065% [at 46 µM] (inactive) | –
28 | CC(=O)OC(C)OC(=O)C(C)c1ccc(-c2ccccc2)c(F)c1 (stereo not given) | – | inactive
29 | COc1ccc(-c2cc(=O)c3c(O)cc(O[C@@H]4O[C@H](CO[C@@H]5O[C@@H](C)[C@H](O)[C@@H](O)[C@H]5O)[C@@H](O)[C@H](O)[C@H]4O)cc3o2)cc1O | -0.0564% [at 46 µM] (inactive) | –
30 | C[C@@H](Oc1ccc(CNC(=O)c2cccnc2Oc2ccc3c(c2)OCO3)c(F)c1)C(=O)O | -0.0707% (inactive) | –
31 | CC(C)N(c1ccccc1)C(C)C | -0.0138% (inactive) | –
32 | CC(CC=O)CCCC(C)(C)O (stereo not given) | – | inactive
33 | CC(CN)CC(C)(C)CCN (stereo not given) | 0.0487% [at 203 µM] (inactive) | –
34 | O=C(O)Cc1ccc(Cl)cc1Cl | 0.0046% (inactive) | –
35 | CCCCCCCCCCl | 0.0616% (inactive) | –
36 | NS(=O)(=O)c1ccc(NC(=O)CCC(=O)O)cc1 | 0.0111% [at 46 µM] (inactive) | –
37 | CCCCOC(=O)c1ccccc1 | 0.0162% (inactive) | –
38 | C=Cc1ccccn1 | -0.108% (inactive) | –
39 | O=C(O)Cc1cn(-c2ccccc2)nc1-c1ccc(Cl)cc1 | 0.0527% [at 46 µM] (inactive) | –
40 | COC(=O)CCc1ccc(OCC(O)CNC(C)C)cc1 (stereo not given) | 0.117% [at 46 µM] (inactive) | –
